Shiga toxin inh – blocks Shiga toxin action in Vero cells. Vero cells, Shiga toxin protein synthesis inhibition reporter. hit rate 9.2% among 290,000. inhibition, % at 38.7 µM. AID 2315; in the data active means inhibition mostly above about 28%, no sharp cut-off; inactive means mostly below about 43%; further: 0% is about no effect
Pf growth 48h – P. falciparum growth inhibition at 48 hours (one generation); P. falciparum luciferase growth in erythrocytes, 48 h; Potency, µM (highest dose often 28.7 µM), inactives show top-dose activity change, negative = inhibition, hits mostly inhibitors; hit rate 5.9% among 310,000; AID 504832; further: potency means the concentration at half of the fitted maximal effect; on the % scale 0 is the no-effect control and ±100 the full control effect
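Cell-based growth assay: transgenic P. falciparum expressing firefly luciferase, cultured in red cells within RPMI 1640 containing 0.5% w/v Albumax, 24 mM bicarbonate and gentamycin. A drop in luciferase activity indicates inhibition.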
Pf growth 96h – P. falciparum growth inhibition at 96 hours | P. falciparum luciferase reporter growth, 96 h | Potency, µM (series often up to 28.7 µM), inactives show at the top dose activity change, negative = inhibition, usual class: inhibitors | hit rate 6.9% among 320,000 | AID 504834; further: potency means the concentration at half of the fitted maximal effect; on the % scale 0 is the no-effect control and ±100 the full control effect
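P. falciparum expressing integrated firefly luciferase grown in erythrocytes (2% hematocrit, 0.05% parasitemia final) with compounds for 96 hours at 37 C, 5% CO2. Growth inhibition read as loss of luminescence after adding luciferase detection reagent.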
Cycloheximide cs – counter-screen for Shiga toxin inhibitors: cycloheximide protein synthesis inhibition. cell reporter, cycloheximide protein synthesis inhibition counterscreen. max response, %. hit rate 12% among 300,000. AID 2314; in the data active means max response mostly above about 13%, no sharp cut-off; inactive means mostly below about 14%; further: read at 38.3 µM for the half of the compounds with a filed dose; 0% is about no effect
An asterisk follows results filed as active; i = inactive; u = inconclusive; x = no result shown; [ ] = remark or other dose. The list is not random: actives were taken first. Their share in the collection is about 21%. Unless noted, the call rests on the fitted dose curve; in most records, active means well fitted inhibition curve with a large enough effect; inconclusive means small, poorly fitted or top-dose-only effect, or another doubt; inactive means no such curve, though single readings can be large or run the other way.

SMILES | Shiga toxin inh | Pf growth 48h | Pf growth 96h | Cycloheximide cs
COc1cccc(CNC(=O)c2ccc(NC(=O)C3=CSCCO3)cc2)c1 | 116* | 13% | -28% | 22*
CSCCC(=O)Nc1cc(S(=O)(=O)N2CCOCC2)ccc1N1CCN(C)CC1 | 3 | 18% | 0% | 10
CN(C(=O)c1ccc2nc(N)sc2c1)c1ccccc1 | 23 | 8% | -29% | 1
CCCc1cc(C(=O)Nc2sc(C(C)=O)c(C)c2C(=O)OCC)no1 | 4 | -14% | 77% | -3
COc1cccc(-n2c(SCc3cc(=O)oc4cc(O)c(O)cc34)nc3ccccc3c2=O)c1 | 13 | 34% | u | -3
O=C(O)c1cccc(-n2sc3ccccc3c2=O)c1 | x | 62% | u | x
COc1cc(/C=C2\C=CC(=O)O2)cc(OC)c1 | 19 | x | 2% | 18*
Cc1nc2ccc(NC(=O)C3CCN(S(=O)(=O)c4cccs4)CC3)cc2s1 | 18 | u | 9.3µM* | 2
O=C(/C=C/c1cccc([N+](=O)[O-])c1)Nc1cccc(NC(=O)c2ccco2)c1 | 19 | -8% | 20% | 11
CCN(CC)c1ccc(-c2nc3cnccc3n2C)cc1 | 135* | 98% | 22% | 33*
CC(C)Sc1ccc([N+](=O)[O-])cc1C(=O)Nc1ccncc1 | -1 | u | 1.2µM* | 5
Cc1ccc(C(=O)NNC(=O)Cc2ccccc2)cc1 | 75 | x | 41% | 28*
O=C(CCc1c[nH]c2ccccc12)NCCc1ccc(O)cc1 | 34 | 13% | 11% | 7
CN(C)CCNC(=O)c1cc2sc3ccccc3c2s1 | 85* | u | u | 40*
CCc1c(C)nc2cc(-c3cc(OC)cc(OC)c3)nn2c1N1CCN(CCN2CCOCC2)CC1 | -12 | 1.3µM* | 37% | -2
CCOc1ccccc1NC(=O)CSc1nc2cc(O)ccc2c(=O)n1-c1ccc(OC)c(OC)c1 | -8 | u | u | 5
CCOCc1c(C(=O)Nc2ccc(OC)nc2)oc2ccccc12 | 2 | 2% | -3% | 9
O=C(Nc1cccc(C(=O)N2CCCc3ccccc32)c1)c1ccccc1 | x | u | 4.7µM* | 7
O=S(=O)(CCC1CCCCN1)c1ccccc1 (configuration not stated) | -3 | 21% | 19% | 1
Cc1ccc(NC(=O)C2CCN(S(=O)(=O)c3ccc4c(c3)NC(=O)CO4)CC2)cc1 | -6 | u | 13µM* | 4
CCOCCCn1c(=S)[nH]c2cc(C(=O)NCCc3ccccc3)ccc2c1=O | 38 | 28% | u | 31
COc1ccc(Nc2cc(C(=O)NCc3ccccn3)c3ccccc3n2)c(OC)c1 | 63 | 33% | 13µM* | 16
CCOc1ccc(S(=O)(=O)N2CCN(C(=S)NCc3ccco3)CC2)cc1 | 13 | 2.9µM* | 2.3µM* | 14
Cc1ccc(S(=O)(=O)N2CCc3ccccc3C2CC(=O)O)cc1 (configuration not stated) | 9 | 22% | 37% | -1
O=C(CCN1C(=O)S/C(=C\c2ccccc2)C1=O)Nc1ccc(S(=O)(=O)Nc2nccs2)cc1 | -19 | -7% | u | -2
SMILES | Shiga toxin inh | Pf growth 48h | Pf growth 96h | Cycloheximide cs
COc1ccccc1CN1CCN(Cc2nc(Cc3ccccc3)no2)CC1 | -7 | u | 12µM* | 0
CCN1C(=O)C(=Cc2cccc(OC)c2Oc2ccc([N+](=O)[O-])cc2[N+](=O)[O-])SC1=S | -10 | 5.2µM* | 10µM* | 1
Cc1noc2nc(-c3cccs3)cc(-c3nnc4n3CCCCC4)c12 | -16 | 16% | 12µM* | -2
O=C(NC1CC1)c1ccc2c(c1)C1C3CCC(C3)C1C(c1ccccc1)N2 (configuration not stated) | 3 | 9.3µM* | 7.4µM* | 0
Cc1ccccc1C(=O)N1CCC(C(=O)Nc2ccc(S(=O)(=O)N3CCCC3)cc2)CC1 | 6 | u | x | -5
CC1(C)CC(=O)C(C=Nc2ccc3[nH]ncc3c2)=C(O)C1 | 33* | 5% | 10µM* | 37*
Cc1ccc(CSc2nnc(NC(=O)C3COc4ccccc4O3)s2)cc1 (configuration not stated) | -3 | 12% | 0% | 2
Cc1cc(C)c2c(N)c(C(=O)Nc3ccccc3Br)sc2n1 | 39* | 71% | u | 24*
CCOC(=O)C(=NCC1CCCO1)NNc1cc(Cl)ccc1Cl (configuration not stated) | -5 | u | 10µM* | 2
O=C1/C(=C\c2ccco2)SC(=S)N1Cc1ccccc1 | -2 | -5% | u | -1
CC(C)(C)C(=O)O/N=C(\N)c1ccc(-c2csnn2)cc1 | 78* | 309% | 276% | 45*
CCN(CC)S(=O)(=O)c1ccc(Cl)c(C(=O)Oc2cccc(-c3cnc4ccccc4n3)c2)c1 | 81* | 109% | 105% | 31*
COc1cccc(/C=C(/C(=O)OCC(=O)NC2CCCC(C)C2C)c2ccccc2)c1 (configuration not stated) | -4 | 13µM* | u | -4
COc1ccc(C(CNc2nc(-c3cccnc3)nc3ccccc23)N(C)C)cc1 (configuration not stated) | -1 | u | u | -3
Cc1c(C(=O)NCCc2ccc3c(c2)OCCO3)oc2ccccc12 | 7 | x | 2% | 1
Cc1c(-c2nc(N)nc(Nc3ccc(F)cc3)n2)oc2ccccc12 | 84* | u | u | 22*
Cc1ccc(OCC(=O)NCCCNC(=O)c2ccccn2)cc1C | -18 | -13% | 220% | 7
CC(NC(=O)COC(=O)CCc1ccc(S(=O)(=O)N2CCOCC2)cc1)C1CC2CCC1C2 (configuration not stated) | -15 | 1% | 18% | 36*
COc1ccccc1NS(=O)(=O)c1ccc(O)c(NC(=S)NCC2CCCO2)c1 (configuration not stated) | 7 | 9% | -27% | 2
COc1cc(OC)cc(C2=NCCN2)c1 | -21 | 4% | 5% | -2
COc1ccc(/C=N/NC(=O)c2ccc(Br)cc2)c(OC)c1 | 47 | u | u | 23*
Cc1cnc(C(=O)OCC(=O)N2CCN(C(=O)c3ccco3)CC2)cn1 | 1 | -1% | 5.2µM* | -1
CN(C(=O)COc1ccc(Cl)cc1)c1nnc(C23CC4CC(CC(C4)C2)C3)s1 | -4 | 16% | 54% | -2
O=C(CSc1ccc2ccccc2n1)N/N=C/c1ccccc1O | 60* | u | 18% | 32*
Cn1c2ccccc2c(=O)c2cc(C#Cc3cccc(N)c3)ccc21 | x | 15% | -2% | x
COc1ccc(NC(=O)CSc2nc3sc(C)cc3c(=O)n2C)c(OC)c1 | -9 | u | 11% | -5
COc1ccc(NC(=O)CCCC(=O)c2ccccc2)c(OC)c1 | 21 | u | u | 16*
CC1CCN(C(c2cc3cc4c(cc3[nH]c2=O)OCO4)c2nnnn2CC2CCCO2)CC1 (configuration not stated) | -16 | x | -20% | 1
CNC[C@@H](CC1CCCCC1)NC[C@H](CC(C)C)NCCc1cccc(C(F)(F)F)c1 | -11 | u | 1.9µM* | -9
